From the supplement of paper PMC12532568 come the findings set out here.

SMILES strings stand for the structures. Counter-ions that a name gives are not always drawn.

The subject of this experiment is Danio rerio larvae Tg(actc1b:ZsGreen-LC3), 3 dpf. The experiment is described as follows: LC3 puncta relative area vs vehicle, with NH4Cl (autophagic flux) (log2 fold change); higher = more autophagy. As to conditions: 10 µM; treatment time 16 h; NH4Cl: + 100 mM, 4 h. Here is the method: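 Transgenic Tg(actc1b:ZsGreen-map1lc3) zebrafish larvae (2 dpf) were treated for 16 h with Tocris library compounds at 10 µM (n = 12 larvae per compound). Skeletal-muscle LC3 puncta area relative to body area was measured by high-content confocal imaging before and after 4 h of 100 mM NH4Cl (autophagic flux), normalised to vehicle (DMSO), and reported as log2 fold change.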
In the case of `S=C(S)N1CCCC1` [Pyrrolidinedithiocarbamate ammonium], the “LC3 puncta (log2)” value was 0.71.

`CC1=C(/C=C/C(C)=C/C=C/C(C)=C/C(=O)O)C(C)(C)CCC1` [Retinoic acid]: the “LC3 puncta (log2)” value is 1.64.

For the compound `c1ccc2nc(C3=NCCN3)cnc2c1` [BU 239 hydrochloride], the “LC3 puncta (log2)” value was found to be 0.0532.

Consider `O=c1nc2ccccc2c2n1CC(CN1CCN(c3ccccc3)CC1)N2` (stereo not given), for which the “LC3 puncta (log2)” value is 0.259.

Consider `COc1ccc2[nH]c(-c3ccccc3)c(CCNC(C)=O)c2c1` [2-Phenylmelatonin], for which the “LC3 puncta (log2)” value stood at 0.594.

Consider `CC(C(O)c1ccc(O)cc1)N1CCC(Cc2ccccc2)CC1` (stereo not given) [Ifenprodil hemitartrate], for which the “LC3 puncta (log2)” value worked out at 0.445.

In the case of `CC(CCCCC(=O)Nc1ccc(C(F)(F)F)cc1)NCCc1cnc[nH]1` (stereo not given) [HTMT dimaleate], the “LC3 puncta (log2)” value worked out at 0.469.

With `O=C(O)c1cc(O)c2ccc(Cl)cc2n1` [7-Chlorokynurenic acid], the “LC3 puncta (log2)” value worked out at 0.316.

On to `Cc1noc(NS(=O)(=O)c2ccc(N)cc2)c1C` [Sulfisoxazole], for which the “LC3 puncta (log2)” value was 0.483.

`NS(=O)(=O)c1cc2c(cc1Cl)NC(C1CC3C=CC1C3)NS2(=O)=O` (stereo not given) [Cyclothiazide]: the “LC3 puncta (log2)” value was 0.416.

Consider `N[C@H](C(=O)O)c1ccc(O)c(C(=O)O)c1` [(S)-3-Carboxy-4-hydroxyphenylglycine], for which the “LC3 puncta (log2)” value came out at 0.54.

As for `CC#CCOC(=O)C1=CCCN(C)C1` [Arecaidine but-2-ynyl ester tosylate], the “LC3 puncta (log2)” value is 0.452.

For the compound `CC1=NN(c2ccccc2)C(=O)C1` [Edaravone], the “LC3 puncta (log2)” value is 0.405.

As to `CC12CC3CC(C)(C1)CC(N)(C3)C2` [Memantine hydrochloride], the “LC3 puncta (log2)” value came to 0.723.

Take `CCC1(c2ccccc2)C(=O)NCNC1=O` [Primidone]: the “LC3 puncta (log2)” value worked out at 0.792.

As for `CC(C)Oc1ccc2c(=O)c3cc(C(=O)O)ccc3oc2c1`, the “LC3 puncta (log2)” value turned out to be 0.814.

On to `O=C(O)C1=CCNCC1` [Isoguvacine hydrochloride], for which the “LC3 puncta (log2)” value is 0.468.

Take `O=C(OCCN1CCCCC1)c1c[nH]c2ccccc12`: the “LC3 puncta (log2)” value amounted to 0.6.

On to `N[C@@H](C(=O)O)c1ccc(O)c(C(=O)O)c1` [(R)-3-Carboxy-4-hydroxyphenylglycine], for which the “LC3 puncta (log2)” value amounted to 0.421.

Take `O=C(O)c1cc(=O)c2c(Cl)cc(Cl)cc2[nH]1` [5,7-Dichlorokynurenic acid]: the “LC3 puncta (log2)” value turned out to be 0.00257.

Regarding `COc1cc2nc(N3CCN(C(=O)c4ccco4)CC3)nc(N)c2cc1OC` [Prazosin hydrochloride], the “LC3 puncta (log2)” value turned out to be 0.478.

`COc1cc(C(=O)OCCCN2CCCN(CCCOC(=O)c3cc(OC)c(OC)c(OC)c3)CC2)cc(OC)c1OC` [Dilazep]: the “LC3 puncta (log2)” value stood at 0.426.

Consider `NC(N)=Nc1ccc(Cl)cc1` [4-Chlorophenylguanidine hydrochloride], for which the “LC3 puncta (log2)” value was 0.148.

Turning to `CC(C)NCC(O)c1ccc2ccccc2c1` (stereo not given) [Pronethalol hydrochloride], the “LC3 puncta (log2)” value was 0.862.

For the compound `N=C(N)S/C=C\C(=O)O` [ZAPA sulfate], the “LC3 puncta (log2)” value turned out to be 0.0813.

Regarding `Cc1ccc(/C(=C\CN2CCCC2)c2ccccn2)cc1` [trans-Triprolidine hydrochloride], the “LC3 puncta (log2)” value is -0.196.

`CC1(C(=O)O)NCCc2cc(O)c(O)cc21` (stereo not given) [Salsolinol-1-carboxylic acid]: the “LC3 puncta (log2)” value is 0.429.

On to `NC(=O)CCCCn1ccc(NC(N)=NCC(F)(F)F)n1`, for which the “LC3 puncta (log2)” value is 0.72.

Regarding `N[C@@H](CSS(=O)(=O)O)C(=O)O` [S-Sulfo-L-cysteine sodium salt], the “LC3 puncta (log2)” value was 0.324.

`NC(=O)c1cccc(N)c1` [3-Aminobenzamide]: the “LC3 puncta (log2)” value stood at 0.645.

For the compound `O=C1CN(/N=C/c2ccc(-c3ccc([N+](=O)[O-])cc3)o2)C(=O)N1` [Dantrolene, sodium salt], the “LC3 puncta (log2)” value amounted to 0.404.

`Cc1ccc(OCC(O)C(C)NC(C)C)c2c1CCC2` (stereo not given) [ICI 118,551 hydrochloride]: the “LC3 puncta (log2)” value worked out at 0.592.

Consider `CCCC[C@@H](C=O)NC(=O)[C@H](CC(C)C)NC(=O)OCc1ccccc1` [Calpeptin], for which the “LC3 puncta (log2)” value was 1.29.

For the compound `O=S(=O)(c1cccc2c(Cl)cccc12)N1CCCNCC1` [ML 9 hydrochloride], the “LC3 puncta (log2)” value worked out at 0.383.

Turning to `N[C@H]1CCN(O)C1=O`, the “LC3 puncta (log2)” value was 0.023.

As for `O=C1CC2(CCCC2)CC(=O)N1CCCCNCC1COc2ccccc2O1` (stereo not given), the “LC3 puncta (log2)” value is -0.368.

For `O=C(O)c1cccnc1C(=O)O` [Quinolinic acid], the “LC3 puncta (log2)” value was 0.453.

As to `Fc1ccc(C(c2ccc(F)cc2)N2CCN(C/C=C/c3ccccc3)CC2)cc1` [Flunarizine dihydrochloride], the “LC3 puncta (log2)” value turned out to be 0.536.

As for `CC(C)[C@H]1CC[C@H](C(=O)N[C@H](Cc2ccccc2)C(=O)O)CC1` [Nateglinide], the “LC3 puncta (log2)” value stood at 0.54.

With `OCCN(CCO)c1nc(N2CCCCC2)c2nc(N(CCO)CCO)nc(N3CCCCC3)c2n1` [Dipyridamole], the “LC3 puncta (log2)” value is -0.141.
